# Results: PubChem BioAssay AID492997 (Johns Hopkins Ion Channel Center, 2010)
# In all, about 4,900 compounds went through this assay and about 2,000 (41%) were called active.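 The calls were made as follows: active = thallium signal drop beyond 5 SD of the untreated control mean, on both duplicate plates; inactive = the rest.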 So high a share suggests a set chosen from earlier hits. The list is a sample of the results.
# Assay: thallium flux in non-induced HEK293 cells, confirmation, counter-screen for KCNK9 inhibitor project, cell-based, second counter screen, non-induced KCNK9-HEK293 (AID 492997);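 as to inhibition: plate controls were buffer only IC0 wells for no effect and SID17386958 at its maximal inhibitory level for full effect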
# Details: non-induced KCNK9-HEK293, FluxOR thallium flux, at 10 µM; stronger effect = higher value
row,Compound,inhibition
1,COc1ccc(CCNc2ncnc3c2nnn3Cc2ccccc2)cc1,inactive
2,COc1cccc(-c2nn(C)c3sc(C(=O)N4CCN(c5ccccc5)CC4)cc23)c1,inactive
3,COc1cc(C2CC(=O)N3CN(Cc4ccccc4)CSC3=C2C#N)ccc1OCc1ccccc1 (stereo unspecified),inactive
4,COc1ccccc1C(c1nnnn1C(C)(C)C)N1CCN(Cc2ccccc2)CC1 (stereo unspecified),37.5% (active)
5,Cc1cc(Cl)ccc1C(=O)C1CCCN(C(=O)CCN2CCCO2)C1 (stereo unspecified),inactive
6,CC1=NN(c2cccc(Cl)c2)C(=O)C12CC(C)=C(C)CS2 (stereo unspecified),40.5% (active)
7,Cc1cccc2cc(CN(Cc3nnnn3Cc3ccccc3)C3CCCC3)c(=O)[nH]c12,inactive
8,Clc1ccc(COn2c(-c3ccc(Cl)cc3Cl)nc3ncccc32)cc1,45% (active)
9,CCc1ccccc1NC(=O)/C(=C/c1ccccc1)c1ccccc1,51.5% (active)
10,COc1cc(C(CCN2CCN(c3ccccc3)CC2)c2c(OC)cc(OC)c3ccc(=O)oc23)cc(OC)c1OC (stereo unspecified),inactive
11,Cc1cccc(NC(=O)CN2CCCN(S(=O)(=O)c3ccc(Br)s3)CC2)c1,39.5% (active)
12,CCCCCCCCn1c2c(c(=N)c3c1CCC3)CCCC2,27% (active)
13,Cn1nc(-c2ccccc2)c(CSc2cccc(Cl)c2)c1Cl,38% (active)
14,O=C(COc1ccc(Cl)cc1Cl)N/N=C/c1ccccn1,inactive
15,O=C(Nc1ccccc1[N+](=O)[O-])C1C(c2ccccc2)=C1c1ccccc1,26% (active)
16,CCn1cnc2scc(-c3ccc(C)c(C)c3)c2c1=O,inactive
17,CN(c1ccccc1)S(=O)(=O)c1cccc(NC(=O)Cc2c(F)cccc2Cl)c1,23.5% (active)
18,CC(C)N(C(=O)CSc1nc(COc2ccccc2)nc2ccccc12)C(C)C,29.5% (active)

row,Compound,inhibition
1,CCc1nnc(NS(=O)(=O)c2ccc(NC(=S)NC(=O)/C=C/c3cccs3)cc2)s1,inactive
2,O=C(Cn1cc(C(=O)c2cccs2)c2ccccc21)NCc1cccs1,29.5% (active)
3,COc1ccc(C(=O)C2CCCN(Cc3ccc4nonc4c3)C2)c(C)c1 (stereo unspecified),inactive
4,COc1ccc(C(=O)Nc2ccccc2C(=O)N/N=C/c2ccccc2OC)cc1,31% (active)
5,CN(C)S(=O)(=O)N1CCC(Oc2cccc(C(=O)NCCCC3CCCC3)c2)CC1,inactive
6,O=C1c2ccccc2S(=O)(=O)N1CC(O)Cn1c2ccccc2c2ccccc21 (stereo unspecified),inactive
7,Cc1ccnc(N2CCN(C(=O)CSc3nc4ccccc4nc3N3CCCCC3)CC2)c1,inactive
8,Cc1cc(OC(C)C(=O)Nc2ccc(S(=O)(=O)Nc3onc(C)c3C)cc2)cc(C)c1Cl (stereo unspecified),inactive
9,O=C(NCCCc1ccccc1)c1cc(COc2c(F)cccc2F)on1,inactive
10,Cc1ccc(C2=Nc3c(ccc4ccccc34)C(c3ccncc3)=NN2)cc1,inactive
11,Cc1cccc(NC(=O)c2sc3nc4c(c(-c5ccco5)c3c2N)CCC4)c1,38.5% (active)
12,Cc1ccc(NC(=O)c2cc([N+](=O)[O-])ccc2Cl)c(O)c1,32% (active)
13,CCCC(=O)n1nc(NCc2ccc(OC)cc2)nc1NCc1ccc(OC)cc1,inactive
14,COC(=O)C1=C(Nc2ccc(C)cc2)C=C(C)C(C(=O)OC)C1c1ccc(F)cc1 (stereo unspecified),37.5% (active)
15,CCOC(=O)c1cc2sccc2n1Cc1ccc(C#N)cc1,53% (active)
16,CCN(CC)S(=O)(=O)c1ccc(N(C)Cc2ccc(C(F)(F)F)cc2)nc1,39.5% (active)
17,O=C(Nc1ccc(S(=O)(=O)N2CCCCC2)cc1)C1CCN(C(=O)c2ccc(F)cc2)CC1,inactive
18,Cc1ccc(S(=O)(=O)N2CCN(C(=O)COC(=O)c3c(C)cc(C)cc3C)CC2)c(C)c1,inactive
